Rows were chosen to be rich in hits. Some 0.93% of all compounds tested hit in one or more screens of this group.
Six1-Eya2 inh = inhibitors of human Six1/Eya2 interaction. AID 651725. AlphaScreen GST-Six1/His-Eya2 binding, biochemical; stronger effect = lower value. activity change, % (test concentration not listed). actives 0.56% (n = 360,000). Q15475+O00167
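Compounds are tested against tagged Six1 and Eya2 proteins bridged by glutathione donor and nickel acceptor beads; after a one-hour incubation at 37 °C without light, AlphaScreen emission is recorded.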
MBNL1 CUG block = inhibitors of human MBNL1 binding to CUG repeat RNA; TR-FRET MBNL1-His/biotin-(CUG)12 binding, 665/545 ratio; Potency, µM (highest dose often 57.5 µM), most hits filed as inhibitors; actives 0.036% (n = 280,000); AID 2675; active = well fitted inhibition curve with a large enough effect in the signal ratio, with a control signal flat, not every such curve was filed as active; inconclusive = small, poorly fitted or top-dose-only effect, or effect the other way, or a change in a side signal; inactive = no such curve, though single readings can be large or run the other way; the % refers to the signal ratio
Target sequence (Q9NR56 whole entry, looked up): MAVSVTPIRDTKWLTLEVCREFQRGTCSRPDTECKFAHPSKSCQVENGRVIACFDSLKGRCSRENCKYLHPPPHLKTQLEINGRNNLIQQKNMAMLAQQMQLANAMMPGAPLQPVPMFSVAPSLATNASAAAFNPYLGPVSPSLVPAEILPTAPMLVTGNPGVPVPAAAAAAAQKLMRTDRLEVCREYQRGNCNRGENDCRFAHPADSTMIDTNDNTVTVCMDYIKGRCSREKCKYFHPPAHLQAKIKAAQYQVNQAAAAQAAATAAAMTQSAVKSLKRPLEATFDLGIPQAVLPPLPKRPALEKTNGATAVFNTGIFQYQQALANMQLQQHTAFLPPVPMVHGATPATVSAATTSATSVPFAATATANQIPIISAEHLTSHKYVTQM
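Ratiometric TR-FRET (665 over 545 nm, excitation 340 nm) tracks disruption of MBNL1-His/biotin-(CUG)12 complex after 60 min at room temperature, with compounds at 92 nM to 58 uM final.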
CtBP-E1A inh = CtBP/E1A binding inhibition | AlphaScreen GST-E1A/His-CtBP binding, 1536-well; stronger effect = lower value | activity change, % (test concentration not listed) | actives 0.49% (n = 340,000)
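Steps: dispense buffer (Tris pH 8.0, NaCl 300 mM, TCEP 1 mM, BSA, Tween 20); add 5X protein mix (GST-E1A, His-CtBP, 125 nM each); pin 23 nL compound; 2 h at 37 °C, dark; add 5X beads (50 ug/mL); 1 h; read.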
PKM2 act = PKM2 (human) enzyme activation. P14618. purified PKM2, Kinase-Glo ATP luminescence, activation; response scale: 0% is enzyme alone, no compound. Potency, µM (highest dose often 57.5 µM), most hits filed as activators. actives 0.34% (n = 260,000). AID 1631; active = well fitted activation curve with a large enough effect; inconclusive = small, poorly fitted or top-dose-only effect; inactive = no such curve, though single readings can be large or run the other way; also: nearly all actives have a fitted effect of over 55% in size
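Kinase-Glo luminescence reports ATP generated from ADP (0.1 mM) and PEP (0.5 mM) by purified hPK-M2 after 1 h at room temperature, pH 7.2 imidazole buffer; intermediate enzyme activity allows detecting inhibitors and activators.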
A number is an active result; [ ] = remark or other dose. Rule as the data show it, unless noted: active = activity change below about -65%; inconclusive = mostly about -30% to -63%; inactive = weaker than that.

Screening Oc1ccc(CNc2ccccc2)c2cccnc12 returned Six1-Eya2 inh -89, MBNL1 CUG block inactive, CtBP-E1A inh -94 and PKM2 act inactive.
For CCCn1c(-c2ccc(F)cc2)nc2c(N3CCN(Cc4nc(OC)cc(OC)n4)CC3)nc(C)nc21 the results were PKM2 act inactive.
For O=S(=O)(Nc1ccc2ccccc2n1)c1ccc2c(c1)CCO2 the results were Six1-Eya2 inh inactive, MBNL1 CUG block inactive, CtBP-E1A inh inactive and PKM2 act 11µM.
For Cc1cc(N2C(=O)C=CC2=O)c([N+](=O)[O-])cc1C the results were Six1-Eya2 inh inactive, MBNL1 CUG block inactive, CtBP-E1A inh inconclusive and PKM2 act 5.6µM.
`Cc1ccc(S(=O)(=O)N(C)C[C@H]2Oc3c(NC(=O)Nc4cccc5ccccc45)cccc3C(=O)N([C@@H](C)CO)C[C@@H]2C)cc1` gave Six1-Eya2 inh -71 and CtBP-E1A inh -75.
`Cc1ccc(-n2nnnc2SCn2nnc3ccccc3c2=O)cc1` gave Six1-Eya2 inh inactive, MBNL1 CUG block inactive, CtBP-E1A inh inactive and PKM2 act inactive.
`Cc1cccc(N2CCN(C3C(=O)Nc4ccccc4-n4nnnc43)CC2)c1C` (configuration not stated) gave Six1-Eya2 inh inactive and CtBP-E1A inh inactive.
`Cc1ccc(OCC(=O)N/N=C/c2cccc3cccnc23)cc1` gave Six1-Eya2 inh -77, MBNL1 CUG block inactive, CtBP-E1A inh -90 and PKM2 act inactive.
`COc1cccc(Nc2nc(C(N)CCc3ccccc3)cs2)n1` (configuration not stated) gave Six1-Eya2 inh inactive and CtBP-E1A inh inconclusive.
For CNC(=S)N/N=C/c1cc(Br)cc(Br)c1O the results were Six1-Eya2 inh -90, MBNL1 CUG block inactive, CtBP-E1A inh -97 and PKM2 act inactive.
O=C(O)c1ccccn1 was read as Six1-Eya2 inh inconclusive and CtBP-E1A inh -66.0.
For COc1cc(NS(=O)(=O)c2ccc(Nc3nc(-c4ccccn4)cs3)cc2)nc(OC)n1 the results were Six1-Eya2 inh -79, MBNL1 CUG block inactive, CtBP-E1A inh -76 and PKM2 act inactive.
For Cc1ccccc1N=Nc1ccc(O)c2ncccc12 the results were Six1-Eya2 inh inconclusive, MBNL1 CUG block inactive, CtBP-E1A inh inactive and PKM2 act inactive.
Cc1cccc(NCc2ccc(O)c3ncccc23)c1 was read as Six1-Eya2 inh -80, MBNL1 CUG block inactive, CtBP-E1A inh -86 and PKM2 act inactive.
c1ccc(CCNc2c3c(nc4ncnn24)CCC3)cc1 was read as Six1-Eya2 inh inactive, MBNL1 CUG block inactive, CtBP-E1A inh inactive and PKM2 act 25.1µM.
Cc1cccc(NC(=O)CSCC(=O)Nc2cccc3ncccc23)c1 was read as Six1-Eya2 inh inactive and CtBP-E1A inh inactive.
`C[C@H]1Cc2c(-c3ccccc3)nc3c(c2CO1)CN(C(=O)NCCc1c[nH]c2ccccc12)CC3` gave PKM2 act inactive[11.5 µM].
Screening COc1ccccc1CNc1ccc(N2CCCCC2)cc1 returned Six1-Eya2 inh inconclusive, MBNL1 CUG block inactive, CtBP-E1A inh inconclusive and PKM2 act inactive.
Screening Cc1cccc(NCc2ccccc2O)c1C returned Six1-Eya2 inh inactive, MBNL1 CUG block inactive, CtBP-E1A inh inactive and PKM2 act inactive.
For O=C1CC(c2ccc(OCCCCCOc3ccc(C4CC(=O)NC4=O)cc3)cc2)C(=O)N1 (configuration not stated) the results were Six1-Eya2 inh inactive, MBNL1 CUG block inactive, CtBP-E1A inh inactive and PKM2 act 14.1µM.
For CN1CCN(CCC(=O)N/N=C/c2cc([N+](=O)[O-])ccc2O)CC1 the results were Six1-Eya2 inh -86.8, CtBP-E1A inh -76.6 and PKM2 act inactive.
`O=C(/C=C/c1cc(Br)ccc1F)OCC(=O)N1CCOCC1` gave Six1-Eya2 inh inactive and CtBP-E1A inh -81.
For Cc1cc(NC(=O)CSc2nnc(CNC(=O)c3cccc(C(F)(F)F)c3)o2)no1 the results were Six1-Eya2 inh -72, MBNL1 CUG block inactive, CtBP-E1A inh -78 and PKM2 act inactive.
COC(=O)N1C2CC(=O)O[C@@H]3c4cc5c(cc4[C@]1(C)[C@@]3(Br)c1ccccc12)OCO5 was read as PKM2 act inactive[11.5 µM].
O=C(C[C@H]1C[C@@H]2c3cc(NC(=O)Nc4ccccc4F)ccc3O[C@@H]2[C@H](CO)O1)NCc1ccccn1 was read as Six1-Eya2 inh inactive and CtBP-E1A inh inactive.
For OCc1ccnc2c(O)cccc12 the results were Six1-Eya2 inh -89, MBNL1 CUG block inconclusive, CtBP-E1A inh -92 and PKM2 act inactive.

High-throughput results: PubChem BioAssay, National Center for Advancing Translational Sciences (NCATS)
